Consider one sequence from PMC7862700, “An all-to-all approach to the identification of sequence-specific readers for epigenetic DNA modifications on cytosine”.

Experiment in all cases: DAPPL (digital affinity profiling via proximity ligation, sequencing); 10 mM Tris-HCl pH 7.5, 50 mM NaCl, 1 mM DTT, 4% glycerol, room temperature, 30 min; GST-TFs on glutathione beads, 16-mer random dsDNA library, 0.1% formaldehyde crosslink after washing; high values mean tight binding
Common to all, as to settings: protein: recombinant; tags: N-terminal GST; dsDNA, one strand shown

One assay addresses T1, ELK1 (Homo sapiens, UniProt P19419 1-428).
T1 sequence: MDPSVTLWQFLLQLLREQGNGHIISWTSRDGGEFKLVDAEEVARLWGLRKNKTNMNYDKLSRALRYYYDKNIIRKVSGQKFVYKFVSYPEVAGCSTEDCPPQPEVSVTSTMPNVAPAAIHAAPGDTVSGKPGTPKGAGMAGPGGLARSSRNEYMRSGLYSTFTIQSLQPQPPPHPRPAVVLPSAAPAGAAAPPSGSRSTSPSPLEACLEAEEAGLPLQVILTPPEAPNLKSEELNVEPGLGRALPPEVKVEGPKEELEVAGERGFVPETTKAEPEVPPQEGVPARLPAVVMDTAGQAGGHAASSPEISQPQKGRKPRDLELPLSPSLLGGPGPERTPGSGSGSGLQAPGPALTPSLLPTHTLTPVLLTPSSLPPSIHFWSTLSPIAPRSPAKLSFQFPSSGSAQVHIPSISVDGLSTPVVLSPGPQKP
The procedure, abridged:
(§1)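 Beads coated with glutathione captured GST-fused human transcription factors that had been expressed in yeast, and the factors were then given DNA barcodes and pooled with a tag-only sample. The pools were incubated with 200 nmole of a random double-stranded 16-mer DNA library in Tris/NaCl/DTT/glycerol buffer for 30 min at room temperature, washed, crosslinked with 0.1% formaldehyde and proximity-ligated with BsaI/T4 ligase at 37 °C for 1 h. PCR amplification and Illumina NextSeq500 sequencing came last. Binding signal is each hexamer's read frequency for a factor divided by its frequency for the tag-only sample.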

Another assay has as its target T2, GABPA (Homo sapiens, UniProt Q06546 1-454).
T2 sequence: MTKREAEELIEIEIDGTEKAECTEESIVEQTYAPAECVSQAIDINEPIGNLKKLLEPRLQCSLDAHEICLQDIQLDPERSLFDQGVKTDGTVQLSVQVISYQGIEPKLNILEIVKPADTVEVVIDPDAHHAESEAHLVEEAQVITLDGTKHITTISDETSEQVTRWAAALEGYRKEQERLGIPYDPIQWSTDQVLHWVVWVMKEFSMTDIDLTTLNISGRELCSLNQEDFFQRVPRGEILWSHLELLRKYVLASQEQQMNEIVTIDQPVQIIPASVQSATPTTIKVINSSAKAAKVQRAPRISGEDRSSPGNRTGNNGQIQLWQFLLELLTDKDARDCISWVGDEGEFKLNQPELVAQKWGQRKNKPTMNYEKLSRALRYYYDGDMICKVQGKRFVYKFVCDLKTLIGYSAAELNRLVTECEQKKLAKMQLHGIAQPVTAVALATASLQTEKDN
An outline of the steps: as §1

The target in the next assay is T3, ERG (Homo sapiens, UniProt P11308 1-479).
T3 sequence: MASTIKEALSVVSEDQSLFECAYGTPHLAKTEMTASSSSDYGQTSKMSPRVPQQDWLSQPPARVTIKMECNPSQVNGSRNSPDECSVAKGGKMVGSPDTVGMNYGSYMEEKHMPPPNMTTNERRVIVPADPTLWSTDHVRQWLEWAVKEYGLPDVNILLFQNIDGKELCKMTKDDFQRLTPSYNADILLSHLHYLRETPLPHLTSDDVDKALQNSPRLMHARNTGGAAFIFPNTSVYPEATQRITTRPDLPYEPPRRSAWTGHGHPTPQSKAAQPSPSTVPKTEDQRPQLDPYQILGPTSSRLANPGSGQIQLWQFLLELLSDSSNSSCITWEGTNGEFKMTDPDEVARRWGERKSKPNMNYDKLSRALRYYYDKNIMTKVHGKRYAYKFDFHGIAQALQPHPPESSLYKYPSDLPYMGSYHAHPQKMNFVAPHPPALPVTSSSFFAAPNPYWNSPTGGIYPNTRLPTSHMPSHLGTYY
The procedure, abridged: as §1

In a further assay the target is T4, EHF (Homo sapiens, UniProt Q9NZC4 1-300).
T4 sequence: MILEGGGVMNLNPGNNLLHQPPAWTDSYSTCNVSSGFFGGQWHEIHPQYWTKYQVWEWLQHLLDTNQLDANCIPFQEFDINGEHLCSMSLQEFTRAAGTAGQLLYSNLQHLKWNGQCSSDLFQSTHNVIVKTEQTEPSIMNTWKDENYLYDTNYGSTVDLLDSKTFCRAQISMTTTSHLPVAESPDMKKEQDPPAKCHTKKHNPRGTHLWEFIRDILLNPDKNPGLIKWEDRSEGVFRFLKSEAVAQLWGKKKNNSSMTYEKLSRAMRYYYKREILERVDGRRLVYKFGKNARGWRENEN
The procedure, abridged: as §1

For the next assay, the target named is SPI1 (Homo sapiens, UniProt P17947 1-270). An outline of the steps:
as §1

The target of the next assay is T5, FEV (Homo sapiens, UniProt Q99581 1-238).
T5 sequence: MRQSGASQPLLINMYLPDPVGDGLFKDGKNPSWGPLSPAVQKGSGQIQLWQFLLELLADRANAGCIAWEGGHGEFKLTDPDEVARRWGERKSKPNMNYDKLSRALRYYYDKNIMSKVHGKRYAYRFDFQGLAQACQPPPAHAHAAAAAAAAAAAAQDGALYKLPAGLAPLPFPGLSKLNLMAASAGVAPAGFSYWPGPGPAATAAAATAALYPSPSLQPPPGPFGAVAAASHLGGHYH
An outline of the steps:
as §1

Another assay deals with ETV5 (Homo sapiens, UniProt P41161 1-510). The procedure, abridged:
as §1

In a further assay the target is ELF4 (Homo sapiens, UniProt Q99607 1-663). The procedure, abridged:
as §1

For a further assay, the target named is T6, ELK4 (Homo sapiens, UniProt P28324-2 1-405).
T6 sequence: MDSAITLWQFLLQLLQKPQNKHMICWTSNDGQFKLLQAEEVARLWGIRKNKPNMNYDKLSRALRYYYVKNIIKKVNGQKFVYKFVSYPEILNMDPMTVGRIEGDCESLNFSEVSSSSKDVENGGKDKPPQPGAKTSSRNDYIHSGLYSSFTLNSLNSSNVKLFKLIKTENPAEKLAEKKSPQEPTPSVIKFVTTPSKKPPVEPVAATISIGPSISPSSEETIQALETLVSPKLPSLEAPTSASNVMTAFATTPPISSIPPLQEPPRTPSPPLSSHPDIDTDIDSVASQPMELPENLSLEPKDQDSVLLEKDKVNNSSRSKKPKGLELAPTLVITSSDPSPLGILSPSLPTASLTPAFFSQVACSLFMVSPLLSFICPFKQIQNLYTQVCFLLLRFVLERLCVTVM
The procedure, abridged:
as §1

Another assay has as its target T7, ETV2 (Homo sapiens, UniProt O00321 1-342).
T7 sequence: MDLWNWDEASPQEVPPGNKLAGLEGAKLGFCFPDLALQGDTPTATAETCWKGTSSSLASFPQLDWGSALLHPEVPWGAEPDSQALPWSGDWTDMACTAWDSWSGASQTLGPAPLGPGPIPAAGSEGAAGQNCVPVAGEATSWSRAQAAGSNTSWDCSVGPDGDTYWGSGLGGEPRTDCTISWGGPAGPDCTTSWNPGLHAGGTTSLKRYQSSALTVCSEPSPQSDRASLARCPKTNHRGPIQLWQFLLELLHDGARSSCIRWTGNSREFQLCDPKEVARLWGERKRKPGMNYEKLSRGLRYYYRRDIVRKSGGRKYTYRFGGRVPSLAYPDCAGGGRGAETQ
An outline of the steps: as §1

The next assay concerns the target ETV1 (Homo sapiens, UniProt P50549 1-477). The procedure, abridged: as §1
Another assay has as its target T8, ERF (Homo sapiens, UniProt P50548 1-548).
T8 sequence: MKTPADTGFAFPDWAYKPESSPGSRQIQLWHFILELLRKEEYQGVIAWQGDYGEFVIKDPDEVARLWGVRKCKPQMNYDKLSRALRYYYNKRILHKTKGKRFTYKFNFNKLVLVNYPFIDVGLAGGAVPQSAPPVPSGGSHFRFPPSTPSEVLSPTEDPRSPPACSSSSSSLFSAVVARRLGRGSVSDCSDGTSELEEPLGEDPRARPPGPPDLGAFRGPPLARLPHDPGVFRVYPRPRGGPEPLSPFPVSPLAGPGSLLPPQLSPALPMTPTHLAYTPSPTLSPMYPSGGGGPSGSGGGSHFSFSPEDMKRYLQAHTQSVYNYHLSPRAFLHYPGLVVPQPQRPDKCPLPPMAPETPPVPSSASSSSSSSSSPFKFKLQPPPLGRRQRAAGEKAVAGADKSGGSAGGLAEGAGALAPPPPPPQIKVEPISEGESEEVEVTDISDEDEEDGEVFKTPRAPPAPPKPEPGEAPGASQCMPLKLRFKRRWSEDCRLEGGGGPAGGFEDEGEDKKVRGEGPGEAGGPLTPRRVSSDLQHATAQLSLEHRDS
The procedure, abridged: as §1

The target of a further assay is T9, ETV3L (Homo sapiens, UniProt Q6ZN32 1-361).
T9 sequence: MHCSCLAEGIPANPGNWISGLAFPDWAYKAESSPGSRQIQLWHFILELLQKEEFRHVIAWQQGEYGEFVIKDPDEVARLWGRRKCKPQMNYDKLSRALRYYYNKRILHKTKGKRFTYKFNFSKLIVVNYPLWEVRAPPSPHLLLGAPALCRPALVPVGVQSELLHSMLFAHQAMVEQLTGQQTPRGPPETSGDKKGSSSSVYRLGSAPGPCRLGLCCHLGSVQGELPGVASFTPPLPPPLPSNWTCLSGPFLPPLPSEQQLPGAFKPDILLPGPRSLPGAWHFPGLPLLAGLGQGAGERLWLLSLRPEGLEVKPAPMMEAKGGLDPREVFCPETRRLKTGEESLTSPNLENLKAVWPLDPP
The procedure, abridged:
as §1

The next assay concerns the target T10, ETS2 (Homo sapiens, UniProt P15036 1-469).
T10 sequence: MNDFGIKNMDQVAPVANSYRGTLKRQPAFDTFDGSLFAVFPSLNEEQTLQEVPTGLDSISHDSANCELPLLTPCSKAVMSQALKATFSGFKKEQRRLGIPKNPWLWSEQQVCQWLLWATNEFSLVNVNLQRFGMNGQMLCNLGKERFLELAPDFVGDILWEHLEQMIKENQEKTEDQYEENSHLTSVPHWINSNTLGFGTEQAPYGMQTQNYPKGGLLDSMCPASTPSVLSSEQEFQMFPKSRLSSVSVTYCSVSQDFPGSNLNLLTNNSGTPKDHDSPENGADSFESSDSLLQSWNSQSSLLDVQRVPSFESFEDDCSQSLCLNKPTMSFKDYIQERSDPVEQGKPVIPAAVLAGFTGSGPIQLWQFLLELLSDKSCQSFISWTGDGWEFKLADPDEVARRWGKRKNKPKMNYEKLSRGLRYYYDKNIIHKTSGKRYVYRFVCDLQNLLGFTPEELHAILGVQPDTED
The procedure, abridged:
as §1

Another assay concerns the target T11, SPDEF (Homo sapiens, UniProt O95238 1-335).
T11 sequence: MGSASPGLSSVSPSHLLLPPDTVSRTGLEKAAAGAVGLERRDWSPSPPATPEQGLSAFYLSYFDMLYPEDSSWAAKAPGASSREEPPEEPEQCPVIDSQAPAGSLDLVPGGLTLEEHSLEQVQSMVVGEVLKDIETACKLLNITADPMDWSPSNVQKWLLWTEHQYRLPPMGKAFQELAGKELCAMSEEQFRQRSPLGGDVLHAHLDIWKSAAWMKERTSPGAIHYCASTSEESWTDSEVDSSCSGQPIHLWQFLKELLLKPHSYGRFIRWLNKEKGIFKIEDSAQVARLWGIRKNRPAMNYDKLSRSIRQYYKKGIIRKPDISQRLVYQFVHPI
The procedure, abridged:
as §1

The target of another assay is T12, ETV7 (Homo sapiens, UniProt Q9Y603 1-341).
T12 sequence: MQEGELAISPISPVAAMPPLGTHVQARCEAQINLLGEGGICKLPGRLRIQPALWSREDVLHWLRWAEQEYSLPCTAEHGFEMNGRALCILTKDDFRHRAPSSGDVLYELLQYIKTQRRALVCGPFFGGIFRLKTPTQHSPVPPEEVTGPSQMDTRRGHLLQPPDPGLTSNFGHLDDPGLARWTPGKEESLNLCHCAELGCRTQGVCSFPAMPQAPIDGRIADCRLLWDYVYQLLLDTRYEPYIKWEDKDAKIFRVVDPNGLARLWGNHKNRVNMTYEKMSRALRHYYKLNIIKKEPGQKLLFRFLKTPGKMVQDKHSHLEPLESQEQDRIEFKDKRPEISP
The procedure, abridged: as §1

For a further assay, the target named is T13, ETV3 (Homo sapiens, UniProt P41162-2 1-143).
T13 sequence: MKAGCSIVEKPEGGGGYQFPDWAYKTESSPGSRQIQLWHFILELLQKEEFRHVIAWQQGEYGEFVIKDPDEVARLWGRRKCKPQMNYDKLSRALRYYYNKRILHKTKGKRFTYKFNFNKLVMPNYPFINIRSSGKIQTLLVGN
The procedure, abridged:
as §1

Sequence of ELF4 (Q99607 whole entry): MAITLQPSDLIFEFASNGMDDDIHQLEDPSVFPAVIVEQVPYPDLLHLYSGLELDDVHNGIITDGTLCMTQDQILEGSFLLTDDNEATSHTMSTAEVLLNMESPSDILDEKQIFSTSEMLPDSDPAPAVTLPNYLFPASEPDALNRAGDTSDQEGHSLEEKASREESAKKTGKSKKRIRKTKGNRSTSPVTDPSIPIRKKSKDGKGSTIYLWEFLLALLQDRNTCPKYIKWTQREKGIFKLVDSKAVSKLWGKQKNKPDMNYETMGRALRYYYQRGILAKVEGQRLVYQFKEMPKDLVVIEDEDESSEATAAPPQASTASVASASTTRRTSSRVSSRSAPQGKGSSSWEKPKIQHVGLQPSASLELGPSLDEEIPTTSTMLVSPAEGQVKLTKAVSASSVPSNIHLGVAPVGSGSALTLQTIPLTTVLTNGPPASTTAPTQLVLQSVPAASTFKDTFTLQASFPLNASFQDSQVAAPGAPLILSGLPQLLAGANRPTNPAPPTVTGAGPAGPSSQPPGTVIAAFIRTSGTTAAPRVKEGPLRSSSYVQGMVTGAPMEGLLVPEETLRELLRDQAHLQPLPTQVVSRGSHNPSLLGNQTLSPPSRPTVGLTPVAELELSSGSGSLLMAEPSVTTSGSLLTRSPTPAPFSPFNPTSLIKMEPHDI
Sequence of ETV5 (P41161 whole entry): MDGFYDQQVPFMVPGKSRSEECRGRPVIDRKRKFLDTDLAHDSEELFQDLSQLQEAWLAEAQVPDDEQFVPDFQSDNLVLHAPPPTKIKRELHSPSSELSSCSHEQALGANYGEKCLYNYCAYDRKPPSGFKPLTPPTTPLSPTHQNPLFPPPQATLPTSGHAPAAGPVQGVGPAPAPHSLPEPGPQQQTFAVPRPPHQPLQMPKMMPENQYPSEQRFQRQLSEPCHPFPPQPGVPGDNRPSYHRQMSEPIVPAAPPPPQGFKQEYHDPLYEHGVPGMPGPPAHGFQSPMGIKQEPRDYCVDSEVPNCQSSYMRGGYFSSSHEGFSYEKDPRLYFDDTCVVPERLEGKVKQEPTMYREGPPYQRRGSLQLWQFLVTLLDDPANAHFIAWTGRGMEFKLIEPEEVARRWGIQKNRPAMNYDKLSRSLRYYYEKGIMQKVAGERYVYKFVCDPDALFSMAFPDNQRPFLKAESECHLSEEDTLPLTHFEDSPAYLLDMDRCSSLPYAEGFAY
Sequence of ETV1 (P50549 whole entry): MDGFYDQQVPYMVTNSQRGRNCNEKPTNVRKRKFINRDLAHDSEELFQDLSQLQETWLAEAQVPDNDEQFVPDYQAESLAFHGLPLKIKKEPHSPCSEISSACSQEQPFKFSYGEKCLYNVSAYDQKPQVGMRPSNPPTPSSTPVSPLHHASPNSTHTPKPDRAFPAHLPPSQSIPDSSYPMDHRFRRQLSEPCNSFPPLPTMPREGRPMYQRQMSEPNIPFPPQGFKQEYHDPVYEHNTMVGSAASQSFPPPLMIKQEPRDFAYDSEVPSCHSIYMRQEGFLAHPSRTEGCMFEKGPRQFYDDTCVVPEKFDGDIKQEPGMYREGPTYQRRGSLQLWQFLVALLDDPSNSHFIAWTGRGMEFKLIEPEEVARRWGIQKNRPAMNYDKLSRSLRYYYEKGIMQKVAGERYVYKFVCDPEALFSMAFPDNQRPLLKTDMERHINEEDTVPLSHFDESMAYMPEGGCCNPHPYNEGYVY

As for TAGGGC, the binding signal was 1.07 fold enrichment (6-mer frequency, TF over GST control) with ELK1; 1.01 fold enrichment (6-mer frequency, TF over GST control) with GABPA; 1.01 fold enrichment (6-mer frequency, TF over GST control) with ERG; 1.18 fold enrichment (6-mer frequency, TF over GST control) with EHF; 1.01 fold enrichment (6-mer frequency, TF over GST control) with SPI1; 1.06 fold enrichment (6-mer frequency, TF over GST control) with FEV. The binding signal with ETV5 is 1.03 fold enrichment (6-mer frequency, TF over GST control); with ELF4 it was 1.03 fold enrichment (6-mer frequency, TF over GST control); in the assay with ELK4, 1.02 fold enrichment (6-mer frequency, TF over GST control); with ETV2 it was 1.12 fold enrichment (6-mer frequency, TF over GST control); in the assay with ETV1, 1.06 fold enrichment (6-mer frequency, TF over GST control); with ERF it was 1.09 fold enrichment (6-mer frequency, TF over GST control). Also, the binding signal was 1.04 fold enrichment (6-mer frequency, TF over GST control) in the assay with ETV3L; 1.06 fold enrichment (6-mer frequency, TF over GST control) with ETS2; 1.01 fold enrichment (6-mer frequency, TF over GST control) with SPDEF; 1.07 fold enrichment (6-mer frequency, TF over GST control) with ETV7; 1.03 fold enrichment (6-mer frequency, TF over GST control) with ETV3.
